HttQ103 aggreg: qHTS Multiplex Assay to Identify Dual Action Probes in a Cell Model of Huntington: Aggregate Formation (GFP); PC12 HttQ103-GFP aggregates, Acumen cytometry, 40 h; Potency, µM (titrated, usually from 46.1 µM), for the others: top-dose activity change, negative = inhibition, hits mostly inhibitors; actives 1.1% (n = 220,000); AID 1688, 2009; note: % is set by controls: 0 for no effect and ±100 for the full control effect; nearly all actives have a fitted effect of over 60% in size
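Steps: seed 1500 PC12 HTTQ103-GFP cells/well; add tebufenozide, 100 nM final; add compound titration; add ATPLite reagent; quantify GFP aggregates by laser scanning cytometry.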
ALDH1A1 inh: qHTS Assay for Inhibitors of Aldehyde Dehydrogenase 1 (ALDH1A1); Purified ALDH1A1, NADH fluorescence, propionaldehyde substrate; Potency, µM (top dose mostly 75.3 µM), for inactives: top-dose activity, negative = inhibition, actives largely listed as inhibitors; actives 7.3% (n = 220,000); AID 1030, 2008; active = well fitted inhibition curve with a large enough effect, not every such curve was filed as active; inconclusive = small, poorly fitted or top-dose-only effect, or another doubt; inactive = no such curve, though single readings can be large or run the other way;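 note: plate controls were no enzyme wells and a reference inhibitor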
Target sequence (P00352 whole entry, looked up): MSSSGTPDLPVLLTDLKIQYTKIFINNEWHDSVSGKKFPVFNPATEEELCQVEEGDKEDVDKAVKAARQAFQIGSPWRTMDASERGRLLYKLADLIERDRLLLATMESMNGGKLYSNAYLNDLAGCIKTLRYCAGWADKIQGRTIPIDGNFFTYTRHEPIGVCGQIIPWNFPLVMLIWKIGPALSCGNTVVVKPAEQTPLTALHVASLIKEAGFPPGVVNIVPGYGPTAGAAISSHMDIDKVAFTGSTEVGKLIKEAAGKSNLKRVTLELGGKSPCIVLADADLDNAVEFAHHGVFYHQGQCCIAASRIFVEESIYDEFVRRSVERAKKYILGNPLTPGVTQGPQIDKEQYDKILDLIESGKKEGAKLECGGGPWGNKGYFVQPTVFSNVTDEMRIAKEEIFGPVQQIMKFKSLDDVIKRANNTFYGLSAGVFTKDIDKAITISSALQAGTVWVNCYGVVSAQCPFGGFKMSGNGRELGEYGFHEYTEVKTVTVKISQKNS
LMNA splice mod: qHTS Assay for Modulators of Lamin A Splicing; AID 1487, 2009; Potency, µM (top dose mostly 46.1 µM), inactives show top-dose ratio change, negative = inhibition, actives largely listed as inhibitors; actives 0.01% (n = 200,000); HeLa LMNA splicing GFP/RFP minigene ratio, 48 h; active = well fitted inhibition curve with a large enough effect in the signal ratio, with a control signal flat, not every such curve was filed as active; inconclusive = small, poorly fitted or top-dose-only effect, or effect the other way, or a change in a side signal; the % refers to the signal ratio; note: % is set by controls: 0 for no effect and ±100 for the full control effect
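S3 HeLa cells stably expressing lamin A-EGFP splicing minigene plus DsRed2, 600 cells/well, 48 h compound exposure at 37C. Laser-scanning cytometry; analysed as GFP (500-530 nm)/RFP (575-640 nm) total intensity ratio; 0.5% DMSO vehicle.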
KinaseGlo FLuc: Counterscreen for Luciferase (Kinase-Glo TM) Inhibition; Potency, µM (series often up to 38.3 µM), inactives show at the top dose activity change, negative = inhibition, most hits filed as inhibitors; Luciferin 4-monooxygenase (Photuris pensylvanica), Q27757; actives 0.28% (n = 200,000); Kinase-Glo luciferase, ATP luminescence, 8 min; note: % is set by controls: 0 for no effect and ±100 for the full control effect; nearly all actives have a fitted effect of over 60% in size
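Recombinant Kinase-Glo luciferase, 10 uM ATP (linear range), luciferin; imidazole pH 7.2 / KCl / MgCl2 / Tween / BSA buffer; 8 min RT; luminescence.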
HPGD block: qHTS Assay for Inhibitors of HPGD (15-Hydroxyprostaglandin Dehydrogenase) | purified HPGD, NADH fluorescence kinetic, PGE2 substrate | Potency, µM, inactives show at the top dose activity change, negative = inhibition, most hits filed as inhibitors | actives 4.3% (n = 150,000) | AID 894, 2007; active = well fitted inhibition curve with a large enough effect, not every such curve was filed as active; inconclusive = small, poorly fitted or top-dose-only effect, or another doubt; inactive = no such curve, though single readings can be large or run the other way; note: % is set by controls: 0 for no effect and ±100 for the full control effect
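20 nM HPGD preincubated 15 min at room temperature with compound in 50 mM Tris-HCl pH 8, 0.01% Tween 20. Started with 1 mM NAD+ and 30 uM prostaglandin E2; NADH fluorescence (360/450 nm) read 5 times over 30-s intervals, last minus first.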
HTT cytoprotect: qHTS Multiplex Assay to Identify Dual Action Probes in a Cell Model of Huntington: Cytoprotection (ATP). PC12 HTT-Q103 induced, cytoprotection, ATP luminescence, 40 h. Potency, µM (highest dose often 56.4 µM), without a hit: cytoprotection (ATP increase), actives largely listed as activators. actives 0.14% (n = 230,000). AID 1471, 2008; note: % of control where 0% means no effect; nearly all actives have a fitted effect of over 45% in size
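PC12 cells with ecdysone-inducible HTT exon 1 Q103-GFP, induced with 100 nM tebufenozide and co-treated with library compounds in a dose series (1536-well, 1500 cells/well). Cytoprotection read as ATP content by ATPlite luminescence.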
* marks the source's active call; other numbers are inactive results; ? = inconclusive; . = not tested or not shown; [ ] = dose if it differs, or a comment. In the library only some 9% were active in any assay of this set; here they are far more common. Unless noted, calls come from the whole dose curve; as a rule, active = well fitted curve in the direction sought with a large enough effect; inconclusive = small, poorly fitted or top-dose-only effect, or another doubt; inactive = no such curve, though single readings can be large; an effect the other way counts as inactive or inconclusive. Potency is the fitted concentration of half-maximal effect.

SMILES	HttQ103 aggreg	ALDH1A1 inh	LMNA splice mod	KinaseGlo FLuc	HPGD block	HTT cytoprotect
CC(OC(=O)c1oc2ccccc2c1COc1ccccc1)C(N)=O (centres undefined)	5%	2.2µM*	15%[46 µM]	1%	.	-25%
CCN1CCN(CCCNC(=O)c2csc3c2CCCCC3)CC1	9%	-1%	2%	-4%	-7%	-5%
COc1cc(NC(=O)c2cccc(Cl)c2)ccc1NC(=O)c1cccs1	16%[9.22 µM]	14%	3%[46 µM]	1%	.	24%[10 µM]
CC1(C)CC(=O)C=C(NNC(=O)c2ccccc2O)C1	2%	3%	4%	?	-12%	-109%
Oc1c(Cl)cc(Cl)cc1C1=NNC(c2ccc(Cl)cc2)C1 (centres undefined)	-4%	6.3µM*	.	0%	.	1%
O=C(/C=C/c1ccc(Cl)cc1Cl)N(Cc1ccccc1)C1CCS(=O)(=O)C1 (centres undefined)	26%	2.2µM*	8%	-7%	-1%	31%[10 µM]
CCN(CC)S(=O)(=O)c1cccc(NC(=O)c2cc3ccccc3o2)c1	6%	22µM*	?	0%	-20%	0%
Cc1cccc(-c2nnc3n2N=C(c2ccccc2Br)CS3)c1	?	?	?	0%	2.5µM*	-26%[0.074 µM]
O=C(CNC(=S)NC(=O)c1ccc(Cl)cc1)c1ccccc1	18%	8.9µM*	13%	-1%	-5%	.
Cc1ccc(NCc2nnc(SCC(=O)N3CCCCC3)n2CC2CCCO2)c(C)c1 (centres undefined)	.	.	.	.	.	-2%[10 µM]
CCCN1C=CC(=C/C=C(\C#N)C(=O)OCC)C=C1	-24%	-10%	?	0%	-27%	-71%
O=C(c1ccc(-c2ccccc2)cc1)N1CCN(C(=O)c2ccco2)CC1	-9%	?	?	-3%	-12%	12%
Cc1cc2c(N)cccc2nn1	16%	4µM*	10%	-12%	-23%	-10%
Cc1cccc(Nc2nnc(SCc3cc(=O)n4cc(C)ccc4n3)s2)c1	-6%	-9%	3%	2%	16µM*	21%[10 µM]
O=C(Nc1ccc(Cl)cn1)c1ccc2ccccc2n1	16%	-1%	8%	-9%	-10%	-6%
O=C(O)C1CCC(=O)N1Cc1ccc(F)cc1 (centres undefined)	3%	9%	7%	-1%	-5%	10%
O=C(Nc1ccc(N2CCOCC2)cc1)c1cn2ccccc2n1	17%	2%	7%[0.0737 µM]	4.5µM*	-12%	-38%
S=C(NC1CCCCC1)N1CCOCCOCCN(C(=S)NC2CCCCC2)CCOCC1	-14%[9.22 µM]	.	.	.	.	-17%[10 µM]
Cc1cc2c(ncn2C)c(NS(=O)(=O)c2ccc(F)cc2)c1C	-1%	-5%	?	1%	.	?
Cc1cccc(NC(=O)Cn2c(O)c(N=NC(=O)c3ccccc3O)c3ccccc32)c1	-3%	13µM*	6%	-7%	-7%	26%[10 µM]
Cc1ccc2c(C(=O)CN3CCN(C4CCCCC4)CC3)c(C)[nH]c2c1	12%	13µM*	-3%	-2%	-15%	8%[0.074 µM]
CCOc1ccc(-c2nnc(SCc3nnc(-c4ccccc4)o3)n2-c2ccccc2F)cc1	?	4%	6%	-3%	13µM*	3%[4.97 µM]
Cc1cc(C(=O)CSc2nc3ccccc3c(=O)n2C)c(C)n1Cc1ccc2c(c1)OCO2	1µM*	-12%	?	-2%	-24%	-86%
O=C(CC1NCCc2ccccc21)Nc1ccc(Cl)cc1 (centres undefined)	-9%	?	-3%[46 µM]	-2%	.	-9%[10 µM]
Cc1cccc(NS(=O)(=O)c2cc(C(=O)N3CCCC3)ccc2Cl)c1	9%	?	7%	2%	-15%	6%[10 µM]
SMILES	HttQ103 aggreg	ALDH1A1 inh	LMNA splice mod	KinaseGlo FLuc	HPGD block	HTT cytoprotect
Cc1cc(C)nc(SC2c3cccc4cccc(c34)C2NS(=O)(=O)c2ccccc2)n1 (centres undefined)	9%	?	?	1%	-12%	.
Cc1c(Cl)cccc1NC(=O)c1cccc(OC(F)F)c1	-14%	-5%	-6%	-4%	-20%	16%
COc1cc2c(C#N)c(N3CCc4ccccc4C3)nc(N)c2c(N)n1	?	?	-3%	0%	?	-5%[10 µM]
S=C(NN=C(C1CC1)C1CC1)Nc1ccccc1	4%	25µM*	-10%	-1%	-8%	-29%[10 µM]
Cc1cc2c3c(c1)C(C)CC(C)(C)N3C(=O)C2=C(C#N)C#N (centres undefined)	14%[9.22 µM]	.	.	.	.	-10%[10 µM]
O=C(CCN1C(=O)C2CCCCC2C1=O)Nc1ccc(F)c(F)c1F (centres undefined)	-1%	10µM*	.	-3%	.	-33%
O=C(NCCc1ccccc1)c1cc2sccc2n1Cc1ccccc1	-1%	?	11%	0%	16µM*	0%
CN(C)S(=O)(=O)c1ccc(NC(=O)CSc2nnnn2C)cc1	0%[9.22 µM]	.	.	.	.	4%[10 µM]
COc1ccc(/C=C(\CC(=O)O)c2nc3ccccc3o2)cc1	11%	-11%	-10%[46 µM]	4%	.	8%
CCCCC1(Cc2ccc([N+](=O)[O-])cc2)C(=O)N(c2ccccc2)N(c2ccccc2)C1=O	10µM*	2%	?	2%	2%	25%[10 µM]
Cc1ccc(S(=O)(=O)n2nc(C)cc2C)cc1	18%	9%	4%	-4%	-5%	9%
O=c1c2cnn(-c3ccccc3)c2ncn1Cc1cccc(Cl)c1	-9%	1%	-2%	-1%	-8%	6%
COC(=O)c1cc(-c2ccccc2)sc1NC(=O)c1cc(C)on1	-9%	?	-9%	1%	?	19%[10 µM]
O=C(CSc1cccc[n+]1[O-])Nc1cc(S(=O)(=O)N2CCOCC2)ccc1N1CCOCC1	21%	8%	-2%	-1%	-5%	-21%[10 µM]
COc1cc(/C=C2\SC(=S)N(Nc3ccccc3)C2=O)ccc1O	?	10µM*	-7%	-10%	-13%	-21%[10 µM]
CCOC(=O)CCCCC(=O)c1[nH]c(=O)[nH]c1CSc1nnc2c3ccccc3n(C(C)C)c2n1	-9%	13µM*	-13%	-3%	?	.
COc1ccc(N2CCN(C(=O)c3ccccc3F)CC2)c([N+](=O)[O-])c1	14%[9.22 µM]	.	.	.	.	11%[10 µM]
